From PubChem
Most compounds without a hit are left out; they make up all but 4.8% or so of the library.
STAT1 activator = STAT1 signaling activation. NIH 3T3 STAT1-luciferase reporter, IFN-gamma, luminescence; 100% = IFN-gamma alone, no compound. AID 932. activation (% of control), % at 5.5 µM. 200,000 tested, 2.6% active;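 active = activation above the screen-wide mean activation plus 3 SD, cut at about 130% in these data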;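 note: raw ratio to IFN-gamma control signal so 100% means no change and 0% no light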
APP 5'UTR act = APP 5'UTR luciferase reporter activation; SH-SY5Y APP 5'UTR luciferase reporter, luminescence; zero percent = DMSO vehicle wells; activation, % at 2 µM; 190,000 tested, 1% active; AID 1276;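 active = activation above a set limit, based on mean plus 3 SD of controls, cut at about 140% in these data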
NF-kB neuron act = raises NF-kB expression in human neuronal cells. NF-kB reporter expression; active compounds read high. fold change at 12.5 µM. 190,000 tested, 1.6% active; in the data active = fold change above about 3.3
APP transl inh = APP translation inhibition; SH-SY5Y APP 5'UTR-luciferase reporter, luminescence; inhibition, % at 2 µM; 190,000 tested, 0.82% active; AID 1285;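 active = inhibition above a set limit, derived from the sample mean plus 3 SD, cut at about 45% in these data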
Hsp70 activator = transcriptional activators of Hsp70; AID 1203; HeLa Hsp70 promoter luciferase reporter, luminescence; scaled: vehicle 0, proteasome-inhibitor control 100%; activation, % at 10 µM; 200,000 tested, 0.04% active;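 active = activation above the mean across all tested compounds plus 3 SD, cutoff set per campaign, cut at about 5.5% in these data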;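 note: 100% = MG132 at 30 µM as the positive control and 0% = DMSO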
Wee1 stabilizer = blocks degradation of human Wee1 kinase; 220,000 tested, 1.2% active; P30291; HeLa Luc-Wee1K328M stability, luciferase luminescence; 100% = proteasome inhibitor MG132 effect; reporter increase, % at 5 µM; AID 1321;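 active = activation above the mean of all tested compounds plus 3 SD, set per screening run, cut at about 8.8% in these data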;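 note: cells exposed to compound for 20 h before luminescence read; 0% = DMSO alone and 100% = MG132 at 30 µM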
Target sequence (P30291 whole entry K328M): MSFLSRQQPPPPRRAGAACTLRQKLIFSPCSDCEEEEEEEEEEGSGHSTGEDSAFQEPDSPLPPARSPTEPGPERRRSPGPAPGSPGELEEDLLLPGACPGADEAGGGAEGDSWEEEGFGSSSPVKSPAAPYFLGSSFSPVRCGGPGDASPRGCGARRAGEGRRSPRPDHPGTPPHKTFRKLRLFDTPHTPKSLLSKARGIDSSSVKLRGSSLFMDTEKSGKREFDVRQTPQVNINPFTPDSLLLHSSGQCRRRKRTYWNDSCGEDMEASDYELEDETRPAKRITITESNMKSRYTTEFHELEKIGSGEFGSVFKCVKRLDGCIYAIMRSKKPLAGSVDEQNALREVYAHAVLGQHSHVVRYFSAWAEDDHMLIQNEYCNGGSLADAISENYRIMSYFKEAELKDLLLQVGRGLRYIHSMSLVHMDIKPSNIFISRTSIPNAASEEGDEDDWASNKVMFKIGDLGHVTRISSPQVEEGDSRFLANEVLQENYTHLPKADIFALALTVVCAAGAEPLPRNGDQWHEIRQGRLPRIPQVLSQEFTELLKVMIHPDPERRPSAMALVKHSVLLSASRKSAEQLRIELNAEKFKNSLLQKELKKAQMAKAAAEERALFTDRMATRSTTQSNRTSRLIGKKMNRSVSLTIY
An asterisk follows results filed as active; · = not tested or not shown.

SMILES | STAT1 activator | APP 5'UTR act | NF-kB neuron act | APP transl inh | Hsp70 activator | Wee1 stabilizer
COc1ccc(-n2cccc2/C=C2/NC(=O)N(c3cccc(Cl)c3)C2=O)cc1 | 111 | 23 | 0.86 | -23 | 0 | 8.9*
CCOc1ccc2cc(C3CC(c4ccco4)=NN3S(=O)(=O)c3ccccc3)c(Cl)nc2c1 (configuration not stated) | 109 | 14 | 0.69 | -14 | 0 | -1
COc1ccc(/C=N/NC(=O)COc2ccccc2-c2ccccc2)cc1 | 94 | -97 | 5.3* | 96* | 0 | 3
O=c1oc(-c2cccs2)nc2scc(-c3cccs3)c12 | 106 | 200* | 1.9 | -200 | 0 | 3
Cc1ccc(NC(=O)[C@@H]2CCCN2S(=O)(=O)c2ccccc2C(F)(F)F)cc1S(=O)(=O)N1CCOCC1 | 110 | 6 | 0.88 | -6 | 0 | 0
CC(C1CC1)N(Cc1ccccc1)C(=S)Nc1ccccc1 (configuration not stated) | 98 | 23 | 1.1 | -23 | 0 | 9.6*
CCn1cc(CNC(=S)Nc2cccc3ccccc23)cn1 | 98 | -3 | 1.2 | 3 | 0 | 9.3*
O=C(Nc1nccs1)C(=O)c1c[nH]c2ccccc12 | 133* | 50 | 2.6 | -50 | 0 | 1
CCc1nnc(NC(=O)CSc2nc3c(cc2C#N)CCCC3)s1 | 107 | 199* | 2.4 | -199 | 0 | 4
Cc1c(C(=O)NCCc2ccccc2)oc2ccc(S(=O)(=O)N3CCC4(CC3)OCCO4)cc12 | 98 | 9 | 0.5 | -9 | 0 | 9.5*
Cc1c(CN(C)C(=O)/C=C/c2ccc([N+](=O)[O-])cc2)cnn1C | 117 | -19 | 1.2 | 19 | 0 | 8.9*
O=C(COc1ccc2oc(-c3ccccc3)cc(=O)c2c1)Nc1ccccc1 | 111 | 41 | 0.94 | -41 | 0 | -1
COc1cc(OC)cc(C(=O)Nc2ccc([N+](=O)[O-])cn2)c1 | 102 | 10 | 1.4 | -10 | 0 | 1
CC(C)c1ccc(NC(=O)c2cccnc2)cc1 | 143* | 103 | 2.7 | -103 | 0 | 7
COc1cc(OC)c(OC)cc1/C=N/N(C)c1ccccc1 | 96 | -4 | 1.1 | 4 | 0 | 2
Cc1cccc2nc(=S)n(C(=O)c3ccco3)n12 | 197* | 146* | 12* | -146 | 1 | 0
O=[N+]([O-])c1ccc2oc(C3CCCCC3)nc2c1 | 122 | 40 | 1.7 | -40 | 0 | -3
CCN(Cc1ccccc1)C(=O)CS(=O)(=O)c1ccccc1 | 95 | -2 | 0.99 | 2 | 0 | 2
O=C(Nc1nncs1)c1ccc(S(=O)(=O)c2ccccc2)cc1 | 95 | 7 | 1.1 | -7 | 0 | 9.3*
CCOC(=O)c1sc2cccc(Cl)c2c1N | 92 | -18 | 1.4 | 18 | 0 | 2
S=c1nc(-c2ccc(Br)cc2)oc2c1CCCC2 | 114 | -5 | 1.5 | 5 | 0 | 0
Oc1[nH]c2ccccc2c1N=Nc1ccc(F)cc1 | 144* | 46 | 1.7 | -46 | 0 | -1
CC(C)(CC(=O)O)CC(=O)N1CCCN(c2nc3ccc(Cl)cc3s2)CC1 | · | · | · | · | · | 2
COc1ccc(C(=O)Nc2nnc(-c3ccco3)s2)cc1 | 83 | · | 4.8* | · | -1 | 0
COc1cc(/C=N/NC(=O)c2ccccn2)cc2c1OCO2 | 129* | 37 | 0.93 | -37 | 0 | 5
SMILES | STAT1 activator | APP 5'UTR act | NF-kB neuron act | APP transl inh | Hsp70 activator | Wee1 stabilizer
Cc1ccc(Cn2nnnc2CN2CCC(c3nc4ccc(Cl)cc4[nH]3)CC2)cc1 | 98 | -68 | 0.9 | 68* | 0 | 1
COc1ccc(-c2csc(NC(=O)COC(=O)C3=COCCO3)n2)cc1 | 130* | 45 | 1.2 | -45 | 0 | 0
COc1ccc(S(=O)(=O)CCC(=O)N2c3ccccc3CC2C)cc1 (configuration not stated) | 101 | -14 | 1 | 14 | 0 | 1
O=C(O)COc1ccc(-c2nccc(-c3ccccn3)n2)cc1 | 86 | -63 | 0.53 | 63* | 0 | -4
O=C1CC(SCCO)C(=O)N1c1ccccc1 (configuration not stated) | 108 | -14 | 0.94 | 14 | 0 | -1
CCNC(=O)CN(c1ccc(Cl)cc1)S(=O)(=O)c1ccccc1 | 109 | 3 | 1.1 | -3 | 0 | -1
CC(C)c1ccc(NC(=O)NN2CCOCC2)cc1 | 146* | 86 | 1.7 | -86 | 0 | 4
CCCCOc1ccc(-c2nc(-c3cccnc3)no2)cc1 | 128 | 175* | 5.2* | -175 | 0 | 3
O=C(Nc1cccnc1)Nc1ccccc1Cl | 103 | 0 | 1.2 | 0 | 0 | -2
O=C(CNCCO)N1CCc2ccccc21 | 99 | -9 | 1.2 | 9 | 0 | 1
CCOn1c(=O)c(=O)n(OCc2ccccc2)c2ccccc21 | 91 | 5 | 1.1 | -5 | 0 | -2
Cc1ccccc1N/C(=C(/C(Cl)=C(Cl)Cl)[N+](=O)[O-])n1nnc2ccccc21 | 93 | 16 | 1.1 | -16 | 0 | -2
CC(C)Cc1cc(C(=O)Nc2ccc(Br)cc2)no1 | · | · | · | · | · | 0
Cc1ccc(N=Nc2c(C)[nH]n(C(N)=S)c2=O)cc1 | 137* | 48 | 2.6 | -48 | 0 | 0
CCn1c(=O)c(C(=O)CN2c3ccccc3CC2C)c(N)n(Cc2ccccc2)c1=O (configuration not stated) | 97 | 2 | 0.7 | -2 | 0 | 0
Cc1ccc2oc(-c3ccccc3)nc2c1 | 134* | 39 | 2.5 | -39 | 0 | 3
Cc1cc(C(=O)CN2C(=O)C(=O)N(Cc3ccccc3)C2=O)c(C)n1-c1ccccc1F | 103 | 33 | 0.88 | -33 | 0 | -3
CCC1=[N+](CC(=O)c2ccc(C)cc2)CCn2c(C)ccc21 | 103 | 60 | 1.4 | -60 | 0 | -1
COc1ccc(C(=O)Cc2ccc(F)cc2)c(OC)c1 | 138* | 46 | 1.9 | -46 | 0 | 1
O=C1CC(N(O)c2ccccc2)C(=O)N1Cc1ccccc1 (configuration not stated) | 90 | -26 | 1.7 | 26 | 0 | 2
Cc1ccc(-c2cc(N)n[nH]2)cc1 | 107 | -8 | 1.4 | 8 | 0 | 7
Cc1ccc2[nH]c(-c3ccccc3)cc(=O)c2c1 | 126 | -91 | 6* | 91* | 1 | 0
CCc1ccc(NC(=O)c2cc(C)on2)cc1 | 115 | 200* | 5.8* | -200 | 0 | 1
O=C(/C=C/Nc1cccc([N+](=O)[O-])c1)c1cccs1 | 139* | 184* | 7.5* | -184 | 0 | 7
O=C(c1nnsc1S(=O)(=O)c1ccc(Cl)cc1)N1CCOCC1 | 77 | -38 | 1.1 | 38 | 0 | -1
O=c1ccc(-c2n[nH]c(=S)n2-c2ccc(F)c(Cl)c2)n[nH]1 | 103 | 7 | 0.87 | -7 | 0 | -3
CC1Cc2cc(/C(O)=C3/C(=O)C(=O)N(CCCn4ccnc4)C3c3ccco3)ccc2O1 (configuration not stated) | 132* | 91 | 0.75 | -91 | 0 | -3
Cc1ccc(/C(N)=N/OC(=O)c2cccc(F)c2)cc1 | 137* | 15 | 4.6* | -15 | 0 | -3
